The sample as a whole holds a higher share of hits than the screen did.
FECH inh: human FECH heme synthesis enzyme inhibition; purified FECH, Ni-mesoporphyrin absorbance 550 nm; actives 3.3% (n = 20,000); AID 1671448; calls only at 10 µM (by protocol); P22830;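 active = enzyme reaction rate more than 3 SD below the solvent-only control wells on the same plate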;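 note: lower slope than DMSO wells means FECH inhibition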
Target sequence (P22830 whole entry, looked up): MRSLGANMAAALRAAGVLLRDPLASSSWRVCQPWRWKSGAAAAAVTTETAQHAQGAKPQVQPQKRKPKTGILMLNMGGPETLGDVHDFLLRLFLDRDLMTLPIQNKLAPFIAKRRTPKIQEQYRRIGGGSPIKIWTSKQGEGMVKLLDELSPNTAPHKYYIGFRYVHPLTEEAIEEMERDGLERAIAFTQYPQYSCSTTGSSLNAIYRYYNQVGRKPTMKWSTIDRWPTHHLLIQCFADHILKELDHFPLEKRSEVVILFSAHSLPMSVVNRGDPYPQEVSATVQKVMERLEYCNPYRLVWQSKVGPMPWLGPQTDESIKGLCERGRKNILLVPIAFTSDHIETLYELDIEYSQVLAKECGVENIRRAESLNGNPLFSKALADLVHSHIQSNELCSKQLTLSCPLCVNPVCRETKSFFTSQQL
The depositor's hits bear a star; i = inactive; + = active, no number.

SMILES	FECH inh
Cc1ccc(Nc2nc(N(C)CCO)nc3c2cnn3-c2ccccc2)cc1C	i
CO[C@H]1COC[C@@H]1NCC(=O)Nc1cccc(F)c1C	i
CCc1c(C(=O)N(C)CCn2ccnc2C)[nH]c2ccccc12	i
Cn1c(CN2CCC(N)(C(=O)O)C2)cc2ccccc21 (centres undefined)	i
Cc1ccc(CN2CCCN(Cc3ccc(F)cc3Cl)S2(=O)=O)cc1	i
COc1cc(NC(=O)N2CCC(n3cnc4cccnc43)CC2)cc(OC)c1OC	i
COc1cc(NC(=O)CSc2cc(Oc3cc(C)cc(C)c3)ncn2)cc(OC)c1	+
COc1ccc(NCc2cc(=O)n3[nH]c(-c4ccc(C(C)(C)C)cc4)nc3n2)cc1	i
Cc1cccc(NCc2cc(=O)n3[nH]c(NCc4ccccc4)nc3n2)c1	i
Cc1ccc(C(NC(=O)CN2CC(=O)NC2=O)c2cccnc2)cc1C (centres undefined)	i
CCC1C=CCN1C(=O)c1cc(COc2ccc3sc(C)nc3c2)on1 (centres undefined)	i
CCOC(=O)Cc1ccc(NC(=O)Nc2c(C)nc3nc[nH]n3c2=O)cc1	i
CCc1cc(CN(C)C(CC)C(=O)Nc2ccccc2)on1 (centres undefined)	i
Cc1cc(CNc2cnccn2)c2[nH]c(-c3ccccc3)c(C)c2c1	i
Cc1ccc(NCc2nc3nc4c(c(=O)n3[nH]2)CCC4)cc1Cl	+
O=C(Nc1nc2n(n1)C(c1ccc(Cl)cc1)C=C(c1ccc(Cl)cc1)N2)c1cccnc1 (centres undefined)	+
CCc1c(C)nc2ncnn2c1Sc1ccc(NC(=O)Nc2ccc(C)c(C)c2)cc1	i
Cc1cc(N2CCC(C)CC2)n2nc(-c3cccnc3)nc2n1	i
Cc1cc(C)n2nc(CN(C(=O)c3ccco3)c3ccc(F)cc3)nc2n1	+
Cc1ccccc1NCc1cc(=O)n2[nH]c(-c3ccc(C(C)(C)C)cc3)nc2n1	+
O=C(Nc1nc2n(n1)C(c1ccc(F)cc1)C=C(c1ccccc1)N2)c1ccc(Cl)cc1 (centres undefined)	i
Cc1cc(Nc2ccc(OC(=O)COc3ccccc3)cc2)n2nc(-c3cccnc3)nc2n1	i
CCN(CC)c1ncc(NS(=O)(=O)c2ccc(C(C)(C)C)cc2)cc1C(=O)O	i
Cc1ccc(NC(=O)CC(=O)NCCOc2cccc3cccnc23)cc1	i
C=CCn1cc(CNC(C)C2=CCCCC2)c(C)n1 (centres undefined)	i
SMILES	FECH inh
Cc1cccc(-c2nc3nc(CNC(C)C)cc(=O)n3[nH]2)c1	i
Cc1ccccc1CNS(=O)(=O)c1cc(C(=O)N2CCCC2)cs1	i
C=CCN(CC=C)c1cc(CCC)nc2nc(-c3cccnc3)nn12	i
O=C(Nc1nc2n(n1)C(c1ccc(F)cc1)C=C(c1ccc(Cl)cc1)N2)c1ccco1 (centres undefined)	i
COc1ccc(Nc2nc(N3CCCC3)nc3c2cnn3-c2ccccc2)cc1	+
CCCc1c(C)nc2ncnn2c1Sc1ccccc1NC(=O)c1ccc(C(C)(C)C)cc1	+
O=C(Nc1ccc(Cl)c(N2CCCS2(=O)=O)c1)c1ccc2c(c1)OCO2	i
CCOc1ccccc1NCc1nc2nc(C(C)C)cc(=O)n2[nH]1	i
Cc1ccc(NS(=O)(=O)c2ccc3c(c2)CCN3C(=O)CCC(=O)N2CCCCCC2)cc1F	i
COc1ccc(NC(C)=O)cc1-n1cnnc1	i
Cc1ccnc(CC(C)N(C)C(=O)c2cc3cnccc3nc2C)c1 (centres undefined)	i
O=C(O)c1[nH]ncc1CN1CCN(c2nsc3ccccc23)CC1	i
O=C(NCc1cc(=O)[nH]cn1)c1cccc2ccnn12	i
Cc1cccc(N(Cc2nc3nc(C)cc(C)n3n2)S(=O)(=O)c2ccccc2)c1	i
CN(CCCNC(=O)CC1CCN(S(=O)(=O)c2ccccc2)CC1)c1ccccc1	i
CCc1cc(Sc2ccccc2NC(=O)Cc2cccc(OC)c2)n2nc(C)nc2n1	i
COc1ccc(NC(=O)CN(C)S(=O)(=O)c2ccc(C(=O)N3CCOCC3)s2)cc1	+
COc1ccc(Nc2cc(C)nc(Nc3ccc(NC(=O)c4ccccc4)cc3)n2)cc1	i
COc1ccccc1NC(=O)Nc1nc(CC(=O)Nc2cc(Cl)ccc2C)cs1	i
COc1cc(NC(=O)N2CCC(n3cnc4cccnc43)CC2)cc(OC)c1	i
CCn1c(CC2CCN(C/C(C)=C/c3ccco3)CC2)n[nH]c1=O	i
COC(=O)c1cc2ccsc2n1CC(=O)Nc1c(C)cccc1C	i
O=S(=O)(Nc1nc2n(n1)C(c1ccc(F)cc1)C=C(c1ccccc1)N2)c1ccccc1 (centres undefined)	i
COc1cc2c(=O)n(Cc3ccc(C(=O)NC4CCCC4)cc3)c(=O)n(CC(N)=O)c2cc1OC	i
CCCCn1ncc(C)c1NC(=O)C1COc2ccccc2O1 (centres undefined)	i
SMILES	FECH inh
O=C(CCN1CCCCO1)NCC(c1ccccc1)C1CCCC1 (centres undefined)	+
CCCc1nc2nc[nH]n2c(=O)c1NC(=O)Nc1ccc(Br)cc1	i
Cc1ccc(Nc2nc(NCCO)nc3c2cnn3-c2ccccc2)cc1C	i
CCOC(=O)CCc1c(C)nc2nc(CNc3ccc(F)cc3)[nH]n2c1=O	i
COc1cccc(-c2cc(N3CCN(S(=O)(=O)c4ccc(OC)c(Cl)c4)CC3)ncn2)c1	i
CCc1ccccc1NCc1cc(=O)n2[nH]c(NCc3ccc(OC)cc3)nc2n1	i
CCC(CC)C(=O)Nc1cc(C)nn1-c1ncnc2c1cnn2-c1cccc(Cl)c1	+
COc1cccc(Nc2cc(-n3nc(C)cc3C)ncn2)c1	i
CCn1ncnc1C(C)NC(=O)c1cc2ccccc2oc1=O (centres undefined)	i
CCCC(C(=O)Nc1ccc(F)cc1)N1Cc2ccccc2C1=O (centres undefined)	i
Cc1cccc(CN2CCN(CC(=O)Nc3cc(C)ccc3C)S2(=O)=O)c1	+
O=C(NC1CC1)C1CCN(c2ccc(-c3ccccc3)nn2)CC1	+
Cc1ccc(NC(=O)Cn2c(=O)c3cnc(-c4ccccc4)nc3n(C)c2=O)c(Cl)c1	i
CC(=O)Nc1ccc(Nc2nc(C)cc(N(C)C)n2)cc1	i
Cc1ccc(C)c(NS(=O)(=O)c2cc(N3C(=O)CCS3(=O)=O)ccc2C)c1	i
COc1ccc(-c2cc(C(=O)NCc3ccc(F)cc3)[nH]n2)cc1S(N)(=O)=O	i
CCn1c(C2CCN(C(=O)COc3ccc4c(c3)OCO4)CC2)n[nH]c1=O	i
Cc1nc(OCC(=O)NCc2ccccc2C)c2c(C)c(C)oc2n1	i
O=C(Nc1nc2n(n1)C(c1ccccc1)C=C(c1ccc(Cl)cc1)N2)c1ccccc1 (centres undefined)	i
O=C(CN1c2ccc(Br)cc2-c2ccccc2S1(=O)=O)Nc1cccnc1	+
CC(C)n1cnc2nc(CSc3ccccc3NC(=O)c3ccc(F)c(Cl)c3)cc(=O)n21	i
O=C(Nc1nc2n(n1)C(c1ccccc1Cl)C=C(c1ccc(Cl)cc1)N2)c1ccco1 (centres undefined)	+
Cc1nc2nc(C)c(NC(=O)Nc3cccc(C(F)(F)F)c3)c(=O)n2[nH]1	i
CC(C)c1cc(Nc2ccccc2Cl)n2nc(-c3cccnc3)nc2n1	i
Cc1cc2c(c(-c3ccc4c(cnn4C)c3)c1)OC(CN)C2 (centres undefined)	i
O=C(Nc1nc2n(n1)C(c1ccc(Cl)cc1)C=C(c1ccc(Cl)cc1)N2)c1ccco1 (centres undefined)	i
O=C(NCCn1cccn1)c1ccc(CC2CCCNC2)cc1 (centres undefined)	i
COc1nccnc1-c1c(C)cc(C)cc1C	i
